Source: PubChem (Buhrlage Lab, Dana-Farber Cancer Institute and Novartis Institutes for BioMedical Research (Cambridge, Mass))
OTUD3 inh: inhibitors of human OTUD3 deubiquitinase | purified OTUD3, Ub-rhodamine fluorescence, 2 h | AID 1645858, 2021 | 47,000 compounds, 0.7% hits | inhibition, % at 25 µM
UCHL1 inh: inhibitors of human UCHL1 deubiquitinase | Ubiquitin carboxyl-terminal hydrolase isozyme L1 (Homo sapiens), P09936 | purified UCHL1, Ub-rhodamine cleavage fluorescence | 47,000 compounds, 0.2% hits | inhibition, % at 20 µM
USP8 inh: inhibitors of human USP8 deubiquitinase; Ubiquitin carboxyl-terminal hydrolase 8 (Homo sapiens), P40818; purified USP8, Ub-rhodamine cleavage fluorescence, 30 min; inhibition, % at 20 µM; 47,000 compounds, 4.2% hits
USP10 block: inhibitors of human USP10 deubiquitinase; 47,000 compounds, 1.1% hits; inhibition, % at 20 µM; purified USP10, Ub-rhodamine fluorescence, 60 min; Ubiquitin carboxyl-terminal hydrolase 10 (Homo sapiens), Q14694
USP7 inh: inhibitors of human USP7 deubiquitinase. Ubiquitin carboxyl-terminal hydrolase 7 (Homo sapiens), Q93009. purified USP7, Ub-rhodamine cleavage fluorescence. inhibition, % at 20 µM. 47,000 compounds, 0.3% hits. AID 1645854, 2021
Active calls of the source: *; · = no result given. Sampled rows, rich in hits. Any-hit rate of the full collection: about 4.9%. Cut-off read from the data, not from the text of the source: active = inhibition above about 30%; inactive = the rest.

SMILES | OTUD3 inh | UCHL1 inh | USP8 inh | USP10 block | USP7 inh
CCN1CCc2c([nH]c3ccccc23)C1c1c(O)n(-c2cccc(C)c2)c(=O)[nH]c1=O (stereo not drawn) | -28 | -11 | -27 | -5 | -5
Cc1cccc(NC(=O)CSc2nnc(-c3n[nH]c4c3CCC4)n2N)c1C | 11 | -1 | 51* | 20 | 9
O=S1(=O)CCC(S(=O)(=O)Nc2cccc(C(F)(F)F)c2)C1 (stereo not drawn) | -4 | 0 | 0 | 0 | 0
NS(=O)(=O)c1cc(C(=O)OCC(=O)Nc2ccc(N3CCOCC3)cc2)ccc1Cl | 7 | 1 | 21 | 6 | 2
COCCNC(=O)CSc1nnc2c3ccccc3nc(-c3ccccc3)n12 | 4 | -3 | -2 | -5 | -7
O=C(OC1CSc2nc3ccccc3n2C1)c1ccc([N+](=O)[O-])o1 (stereo not drawn) | 5 | 11 | 64* | 40* | -38
O=C(Nc1ccc2n[nH]nc2c1)c1ccc(Cl)c(Cl)c1 | 40* | 0 | 0 | 8 | 2
COc1cc2c(=O)c(C(=O)c3ccc(F)cc3)cn(CC(=O)Nc3ccc4c(c3)OCCO4)c2cc1OC | -3 | 1 | -19 | 14 | 8
Cc1nc(C)c(-c2nc(-c3ccc4c(c3)[nH]c(=O)n4C3CCCC3)no2)s1 | -73 | -7 | -2 | -8 | -15
O=S(=O)(c1cccc(F)c1)N1CCN(c2nnnn2-c2ccccc2)CC1 | 41* | -2 | -9 | 2 | 2
O=C(Cn1c(=O)n(Cc2ccc3c(c2)OCO3)c(=O)c2ccccc21)c1ccccc1 | 9 | 2 | 36* | 0 | 4
O=C(NC1CC1)c1ccc2c(=O)n(-c3ccc(F)cc3)cnc2c1 | -2 | -3 | 62* | -1 | -7
Clc1cccc(-n2cc(-c3noc(-c4ccncc4)n3)nn2)c1 | -5 | -1 | -4 | -1 | 2
O=C(Cn1c(=O)n(-c2ccc(F)cc2)c(=O)c2oc3ccccc3c21)NC1CCCCC1 | 10 | -1 | 41* | 7 | 7
CCOC(=O)c1cc2c(ccn2C)n1CC(=O)N1CCN(C(=O)c2ccco2)CC1 | -132 | -10 | 37* | -6 | -11
COC(=O)c1ccc2c(=O)n(CCCCCC(=O)NCCc3ccc(OC)c(OC)c3)c(=O)[nH]c2c1 | 28 | 3 | 46* | 11 | 6
Cc1ccccc1C1CC(=O)Nc2c1c(C)nn2-c1ccc2nnc(C)n2n1 (stereo not drawn) | 14 | 1 | 2 | 3 | -2
COc1ccc(Cl)cc1NC(=O)CSc1nnc(-c2ccoc2C)o1 | 0 | 3 | -2 | 1 | -139
CCOc1ccc2c(c1)c(=O)c(C(=O)c1ccccc1)cn2CC(=O)Nc1ccc2c(c1)OCCO2 | 12 | 6 | 95* | 53* | 8
COc1ccc(N(C)S(=O)(=O)c2cccc(C(=O)Nc3nc4ccccc4s3)c2)cc1 | 0 | 6 | 28 | 8 | 9
Fc1ccc(C(c2nnc(-c3ccccc3)o2)N2CCN(c3ccccn3)CC2)cc1 (stereo not drawn) | -4 | -6 | -23 | 0 | -3
CC1OC2CC(O)C1(O)C1=C2C(O)=C(C(N)=O)C(=N)C1=O (stereo not drawn) | 51* | 52* | 39* | 36* | -34
COc1cccc(-n2cnc3cc(C(=O)NC4CC4)ccc3c2=O)c1 | -1 | 11 | 92* | 2 | -7
COc1cccc(NS(=O)(=O)c2cnc(N)nc2)c1 | 4 | 0 | -2 | -2 | 1
CC(C)OCCCN1C(=O)c2[nH]nc(-c3ccccc3O)c2C1c1cccc(Cl)c1 (stereo not drawn) | 9 | 9 | 55* | 25 | 1
SMILES | OTUD3 inh | UCHL1 inh | USP8 inh | USP10 block | USP7 inh
COc1ccc(-c2cc(C(=O)Nc3n[nH]c4nc(C)ccc34)[nH]n2)c(OC)c1 | 2 | 1 | 56* | 1 | 2
CN1CCC2(CCC1=O)CN(CC(=O)N1CCCCC1)C(=O)c1ccccc1O2 (stereo not drawn) | 15 | 0 | 11 | 1 | 2
Cc1ccc(NC(=O)CSc2nnc(-c3n[nH]c4c3CCC4)n2N)cc1C | 1 | 5 | 8 | 36* | 8
O=C(COC(=O)C1(c2ccc(Cl)cc2)CCCC1)c1ccc2c(c1)OCCO2 | -10 | 2 | 0 | 4 | 2
Cc1nccc(-c2ccc3c(c2)OCO3)n1 | 0 | 1 | 12 | 1 | 1
CC(C)Cc1cc(-c2nnc3sc(-c4ccco4)nn23)n[nH]1 | 41* | 10 | 35* | 10 | 7
COc1ccc(NS(=O)(=O)c2cc(NC(=O)/C=C/c3ccco3)ccc2N2CCCC2)cc1 | 44* | 18 | 76* | 17 | 13
